Measurements taken from ChEMBL document CHEMBL4513146, “CO-ADD screening of Karazin Kharkiv National University (Ukraine) compounds”.
Potency and affinity values are given separately.

test system: Escherichia coli; settings: Concentration 32 ug.mL-1;; ASSAY_TEST Inhibition of Bacterial Growth; detection method Absorption (OD600); MEDIA CAMHB; plate type 384well; NBS; CORNING #3640; time 18 hr

Compound	Inhibition [%]
O=S(=O)(c1ccc2nncn2c1)N(Cc1cc(F)cc(F)c1)c1ccc(F)c(F)c1	-4.86
CSc1ccc(CNC(=O)Cn2nc3c(N4CC(C)CC(C)C4)nccn3c2=O)cc1 (centres undefined)	0.68
Cc1nnc2c(S(=O)(=O)N(Cc3cccc(F)c3)c3cccc(F)c3)cccn12	0.97
CC(C)c1ccc(N(Cc2ccccc2F)S(=O)(=O)c2cccn3cnnc23)cc1	-0.79
COC(=O)c1ccccc1NC(=O)Cn1nc2c(Oc3ccccc3)nccn2c1=O	-3.16
COc1cccc(CNC(=O)CSc2nnc3c4cc(-c5cc(C)ccc5C)nn4ccn23)c1OC	-5.6
Cc1ccc(C)c(CN(c2cccc(Cl)c2)S(=O)(=O)c2cccn3c(C)nnc23)c1	-2.76
CN(Cc1ccccc1)C(=O)CSc1nnc2c3cc(-c4ccccc4)nn3ccn12	-11.2
O=c1c2sccc2n2c(=O)n(Cc3ccccc3Cl)nc2n1Cc1cccs1	-2.76
CCc1ccc(N(Cc2ccc(C)cc2)S(=O)(=O)c2cccn3c(CC)nnc23)cc1	-4.79
CCc1ccc(N(Cc2ccccc2)S(=O)(=O)c2cccn3c(C)nnc23)cc1	-3.19
CC(C)c1nnc2c(SCC(=O)Nc3ccc(Br)cc3)nc3ccccc3n12	1.75
O=C(CSc1nnc2c(=O)n(-c3ccccc3)ccn12)Nc1ccc2c(c1)OCO2	-2.5
COc1ccc(CN(c2ccc(OC)cc2)S(=O)(=O)c2ccc3nnc(C)n3c2)cc1	-1.31
